Results taken from PubChem BioAssay (Tox21).
Inconclusive results are not listed. Calls of active or inactive are those of the source. Calls come from the whole dose curve; as a rule, active = well fitted activation curve with a large enough effect in the signal ratio in the repeat runs (not every such curve was filed as active); inconclusive = weak or mixed curves; inactive = flat fitted curve, though single readings scatter; the % refers to the signal ratio.

Test: qHTS assay to identify small molecule agonists of the TGF-beta/Smad signaling pathway (AID 1346859)
Conditions: SBE-bla HEK293T, TGF-beta/Smad beta-lactamase reporter, 5 h; series mostly up to 76.8 µM; activation: at the top concentration
Excerpt: U.S. Tox21 Program National Center for Advancing Translational Sciences [NCATS] NIH Chemical Genomics Center [NCGC] U.S. Environmental Protection Agency [EPA] National Institutes of Environmental Health Sciences [NIEHS] National Toxicology Program [NTP] U.S. Food and Drug Administration [FDA] Tox21 Assay Overview: Transforming growth factor beta (TGF-beta) superfamily consists of a large number of structurally related dimeric proteins that act as hormones or local mediators in regulating a wide range of biological functions. This superfamily includes TGF-betas themselves, the bone morphogenetic proteins (BMPs) and the activins. These ligands induce oligomerization of serine/threonine receptor kinases and phosphorylate the cytoplasmic signaling molecules of Smad protein family. CellSensor SBE-bla HEK 293T cell line (Life Technologies, Carlsbad, CA), responsive to TGF-beta was used to screen Tox21 10K compound library for identification of agonists/antagonists of the Smad signaling pathway. This cell line contains a beta-lactamase reporter gene under control of the Smad binding element (SBE) stably integrated into HEK 293T cells.
Tox21 Assay Protocol Summary: SBE-bla HEK 293T cells were dispensed at 4,000/well in 6 uL of assay medium into black wall/clear-bottom 1536-well plates using a Multidrop Combi (ThermoFisher Scientific, Waltham, MA) dispenser. After the assay plates were incubated at 37 C and 5% CO2 for an overnight, 23 nL of compounds dissolved in DMSO, positive controls or DMSO only was transferred to the assay plate by a Pintool station (Kalypsys, San Diego, CA). The assay plates were incubated at 37 C and 5% CO2 for 5 hr. One uL of LiveBLAzer B/G FRET substrate (Life Technologies) was added using a Flying Reagent Dispenser (Aurora Discovery, San Diego, CA) and the plates were incubated at room temperature for 2 hr. Fluorescence intensity (405 nm excitation, 460 nm and 530 nm emissions) was measured using an Envision plate reader (PerkinElmer, Shelton, CT).
% is set by controls: 0 for no effect and ±100 for the full control effect.

**Q.** With `CCC(=O)OC1(c2ccccc2)CCN(C)CC1` as the molecule, how does the “activation” value read?
**A.** The value was -2.35% (inactive).

**Q.** Which “activation” value does the source give for `O=C(O)CBr` here?
**A.** Its value is -0.443% (inactive).

**Q.** With `Clc1nc(Cl)nc(Nc2ccccc2Cl)n1` as the molecule, how does the “activation” value read?
**A.** The value was -2.42% (inactive).

**Q.** With `CCCOC(=O)Cc1ccc(OCC(=O)N(CC)CC)c(OC)c1` as the molecule, how does the “activation” value read?
**A.** The value was -2% [at 35.3 µM] (inactive).

**Q.** For `CCN(CC)C1CCCCC1`, which “activation” value is on record?
**A.** The value was 0.421% (inactive).

**Q.** For `CC(C)[C@]12CC(=O)[C@H](C)[C@H]1C2`, which “activation” value is on record?
**A.** Its value is 1.07% (inactive).

**Q.** With `N[C@@H]1C[C@H]1c1ccccc1` as the molecule, how does the “activation” value read?
**A.** Its value is -3.39% [at 35.3 µM] (inactive).

**Q.** With `COc1cccc(C=O)c1` as the molecule, how does the “activation” value read?
**A.** Its value is 3.46% (inactive).

**Q.** With `ClCCCCl` as the molecule, how does the “activation” value read?
**A.** The value was -2.25% (inactive).

**Q.** For `CCCC[N+](=O)[O-]`, which “activation” value is on record?
**A.** Its value is -5.14% (inactive).

**Q.** With `CNC(=O)NC(O)C(Cl)(Cl)Cl` (stereo not given) as the molecule, how does the “activation” value read?
**A.** The value was 1.3% [at 35.3 µM] (inactive).

**Q.** For `BrCCc1ccccc1`, which “activation” value is on record?
**A.** The value was 2.63% (inactive).

**Q.** For `CN(C)CCc1c[nH]c2cccc(OP(=O)(O)O)c12`, which “activation” value is on record?
**A.** Its value is -6.14% (inactive).

**Q.** With `CCNc1nc(NCC)nc(SC)n1` as the molecule, how does the “activation” value read?
**A.** Its value is 2.04% (inactive).

**Q.** With `NNC(N)=O` as the molecule, how does the “activation” value read?
**A.** The value was -2.18% (inactive).

**Q.** With `CON(C)C(=O)Nc1ccc(Br)c(Cl)c1` as the molecule, how does the “activation” value read?
**A.** Its value is -4.1% (inactive).

**Q.** Which “activation” value does the source give for `COC(=O)[C@@H](N)CCCN/C(N)=N/[N+](=O)[O-]` here?
**A.** Its value is 0.77% [at 35.3 µM] (inactive).

**Q.** For `S=C=S`, which “activation” value is on record?
**A.** Its value is -0.328% (inactive).

**Q.** With `CCOP(=O)(CN(CCO)CCO)OCC` as the molecule, how does the “activation” value read?
**A.** Its value is -0.148% (inactive).

**Q.** For `C=CC(=O)OCCN(C)C`, which “activation” value is on record?
**A.** Its value is -0.263% (inactive).

**Q.** Which “activation” value does the source give for `C(COCC1CO1)OCC1CO1` (stereo not given) here?
**A.** Its value is -1.77% (inactive).

**Q.** With `BrCC1CO1` (stereo not given) as the molecule, how does the “activation” value read?
**A.** Its value is 1.58% (inactive).

**Q.** Which “activation” value does the source give for `CC[C@H](O)C(C[C@H](C)N(C)C)(c1ccccc1)c1ccccc1` here?
**A.** Its value is -2.07% (inactive).

**Q.** Which “activation” value does the source give for `CCC1(CC)C(=O)C=CNC1=O` here?
**A.** Its value is -0.895% [at 35.3 µM] (inactive).

**Q.** Which “activation” value does the source give for `C=C(Cl)CSC(=S)N(CC)CC` here?
**A.** Its value is 0% (inactive).

**Q.** For `O=C1CCCCC1Cl` (stereo not given), which “activation” value is on record?
**A.** Its value is -0.192% (inactive).

**Q.** For `Cc1cccc2sc3nncn3c12`, which “activation” value is on record?
**A.** Its value is 0.447% (inactive).

**Q.** With `CS(=O)(=O)c1ccc(C(=O)C2C(=O)CCCC2=O)c(Cl)c1COCC(F)(F)F` as the molecule, how does the “activation” value read?
**A.** Its value is -2.85% (inactive).

**Q.** Which “activation” value does the source give for `Cn1c(N)nc2c3cccnc3ccc21` here?
**A.** Its value is -0.241% (inactive).

**Q.** For `Cc1ccc2cc(C)ccc2c1`, which “activation” value is on record?
**A.** Its value is 1.47% (inactive).

**Q.** With `CN(C)C1CCCCC1` as the molecule, how does the “activation” value read?
**A.** Its value is -0.371% (inactive).

**Q.** For `ClCCCCCCCl`, which “activation” value is on record?
**A.** The value was -0.466% (inactive).

**Q.** Which “activation” value does the source give for `CCN(CCO)CCn1c(Cc2ccccc2)nc2c1c(=O)n(C)c(=O)n2C` here?
**A.** The value was -3.21% [at 35.3 µM] (inactive).

**Q.** With `C#CCOC(=O)/C=C(C)/C=C/CC(C)CCCC(C)C` (stereo not given) as the molecule, how does the “activation” value read?
**A.** Its value is 4.2% (inactive).

**Q.** Which “activation” value does the source give for `CCOP(=S)(OCC)SCCl` here?
**A.** The value was 3.34% (inactive).

**Q.** Which “activation” value does the source give for `CCCOC(=O)c1cncn1C(C)c1ccccc1` (stereo not given) here?
**A.** The value was 1.85% [at 35.3 µM] (inactive).

**Q.** Which “activation” value does the source give for `COc1ccc(CN2CCNCC2)c(OC)c1OC` here?
**A.** Its value is -3.29% [at 35.3 µM] (inactive).

**Q.** For `CC(Cc1ccccc1)NCCn1cnc2c1c(=O)n(C)c(=O)n2C` (stereo not given), which “activation” value is on record?
**A.** The value was 2.57% (inactive).

**Q.** Which “activation” value does the source give for `O=C1CC(=O)NC(=O)N1` here?
**A.** Its value is -3.14% (inactive).

**Q.** With `C=C1CC[C@@]2(O)[C@H]3Cc4ccc(O)c5c4[C@@]2(CCN3CC2CC2)[C@H]1O5` as the molecule, how does the “activation” value read?
**A.** The value was 0.491% [at 35.3 µM] (inactive).
